Results filed as inconclusive are left out. Activity calls are given as the source filed them. Unless noted, calls follow the shape of the full dose curve.
Tested on: not listed separately
Assay: qHTS Assay for Identification of Small Molecule Inducers of Hypoxia Response (AID 2120; active = well fitted curve in the direction sought with a large enough effect in the signal ratio, with a control signal flat, not every such curve was filed as active; the % refers to the signal ratio; also: 0% is about no effect)
Conditions: hypoxia response reporter cells, beta-lactamase ratio readout; series mostly up to 104 µM; activation: at the top concentration
Procedure, shortened: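 Cell-based qHTS for reporter induction: hypoxia response element controlled beta-lactamase in ME-180 cells. Compounds incubated 17 h at 37 degrees C; activity from blue/green (460/530 nm) ratio, inducers ranked by AC50.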

| Structure (SMILES) | activation |
| --- | --- |
| CC=O | 0.311% (inactive) |
| Cc1ccc(CO)cc1 | 0.725% (inactive) |
| Cc1cc([N+](=O)[O-])ccc1N | 0.205% (inactive) |
| Clc1cc(Cl)cc(Cl)c1 | 0.0093% (inactive) |
| Nc1nc2ccccc2[nH]1 | 2.72% (inactive) |
| NC(=O)c1ccccc1[N+](=O)[O-] | -0.311% (inactive) |
| COc1ccc(N)c(C)c1 | -0.0046% (inactive) |
| Oc1cccc(Nc2ccccc2)c1 | 1.52% (inactive) |
| O=C(O)c1cccc(Cl)c1Cl | 0.221% (inactive) |
| O=C(O)CNC(=O)c1ccc(CO)o1 | -0.0975% (inactive) |
| Nc1cccc2c(=O)[nH][nH]c(=O)c12 | 1.07% (inactive) |
| CCOc1cccc(N)c1 | 1.16% (inactive) |
| CCC(C)(C)C(=O)O | 2.46% (inactive) |
| ICCc1ccccc1 | -0.351% (inactive) |
| COc1ccc(OC)cc1 | 0.205% (inactive) |
| FC(F)(F)c1cccc(Cl)c1 | -0.1% (inactive) |
| CCNS(=O)(=O)c1ccc(C)cc1 | 0.883% (inactive) |
| CCOc1ccccc1N | 0.186% (inactive) |
| C=CC(=O)NC(C)C | -0.604% (inactive) |
| Cc1ccc2cccnc2c1 | 0.464% (inactive) |

| Structure (SMILES) | activation |
| --- | --- |
| CCCCCCO | 0.6% (inactive) |
| CC(=O)Nc1ccccc1C | 0% (inactive) |
| CC(C)(c1cc(Br)c(OCC(Br)CBr)c(Br)c1)c1cc(Br)c(OCC(Br)CBr)c(Br)c1 (stereo not given) | 1.53% (inactive) |
| COc1ccc(N=[N+]([O-])c2ccc(OC)cc2)cc1 | 1.52% (inactive) |
| CNc1ccccc1 | 2.69% (inactive) |
| Oc1c(Cl)ccc(Cl)c1Cl | 0.604% (inactive) |
| CN(C)CCCNCCCN | 0.809% (inactive) |
| ClC/C=C/CCl | 0.029% (inactive) |
| O=C(Cl)c1cccc([N+](=O)[O-])c1 | 0.464% (inactive) |
| CC(=C/C=C/C(C)=C/C=C/C=C(C)/C=C/C=C(C)/C=C/C(=O)O)/C=C/C(=O)O | 0.0807% (inactive) |
| Cc1cccc(C(=O)O)c1 | 0.311% (inactive) |
| Cc1ccc2ncccc2c1 | -0.342% (inactive) |
| Nc1cccc(C(F)(F)F)c1 | 1.06% (inactive) |
| O=Cc1ccc(C(=O)O)cc1 | 0.585% (inactive) |
| NC(=O)/N=N/C(N)=O | 1.21% (inactive) |
| CC(=O)c1cccc([N+](=O)[O-])c1 | -0.146% (inactive) |
| CNC(=O)c1ccccc1 | 1.2% (inactive) |
| O=[N+]([O-])c1cccc(C(F)(F)F)c1 | 0.858% (inactive) |
| CCC(C)(C)OC | 0.809% (inactive) |
| NC(N)=S | -0.0807% (inactive) |

Target: Estrogen receptor (Homo sapiens) (UniProt P03372)
Assay: qHTS assay for small molecule antagonists of estrogen receptor alpha signaling (AID 588513; active = well fitted curve in the direction sought with a large enough effect in the signal ratio, with a control signal flat, not every such curve was filed as active; the % refers to the signal ratio; also: % is scaled to controls: 0 for no effect and ±100 for the full control effect)
Conditions: ER-alpha-UAS-bla HEK293, beta-lactamase ratio, antagonist mode; series mostly up to 76.9 µM; activity, negative = inhibition: at the top concentration
Procedure, shortened: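 ER-alpha-UAS-bla GripTite HEK 293 cells in 2% charcoal/dextran-treated FBS medium; compounds titrated (1:2, duplicate), then stimulated with 0.5 nM 17-beta-estradiol for 18 h at 37C. CCF4 beta-lactamase fluorescence; Hill-fit IC50 and efficacy.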

Chain of Estrogen receptor (Homo sapiens) (P03372 whole entry, looked up): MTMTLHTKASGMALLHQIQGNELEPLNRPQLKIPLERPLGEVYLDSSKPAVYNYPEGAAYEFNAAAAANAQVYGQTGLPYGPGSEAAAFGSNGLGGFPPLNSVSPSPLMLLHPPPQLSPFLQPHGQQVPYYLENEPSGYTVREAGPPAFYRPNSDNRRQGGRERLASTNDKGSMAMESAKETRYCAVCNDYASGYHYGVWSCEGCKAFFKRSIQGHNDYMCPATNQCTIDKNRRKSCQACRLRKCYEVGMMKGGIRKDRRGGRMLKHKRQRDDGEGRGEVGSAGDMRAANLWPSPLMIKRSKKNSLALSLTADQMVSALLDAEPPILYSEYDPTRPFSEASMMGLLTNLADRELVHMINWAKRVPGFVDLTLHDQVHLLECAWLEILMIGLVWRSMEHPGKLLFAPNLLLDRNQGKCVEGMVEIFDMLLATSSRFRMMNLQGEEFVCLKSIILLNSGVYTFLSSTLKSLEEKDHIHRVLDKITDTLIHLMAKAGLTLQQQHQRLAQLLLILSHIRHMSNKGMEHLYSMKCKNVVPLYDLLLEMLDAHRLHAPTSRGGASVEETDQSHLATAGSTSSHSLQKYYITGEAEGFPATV

| Structure (SMILES) | activity, negative = inhibition |
| --- | --- |
| CC=O | -17.1% (inactive) |
| Cc1ccc(CO)cc1 | 22.2% (inactive) |
| Cc1cc([N+](=O)[O-])ccc1N | 8.03% (inactive) |
| Clc1cc(Cl)cc(Cl)c1 | 4.99% (inactive) |
| Nc1nc2ccccc2[nH]1 | 23.1% (inactive) |
| NC(=O)c1ccccc1[N+](=O)[O-] | 5.9% (inactive) |
| COc1ccc(N)c(C)c1 | 27.7% (inactive) |
| Oc1cccc(Nc2ccccc2)c1 | -8.78% (inactive) |
| O=C(O)c1cccc(Cl)c1Cl | 2.61% (inactive) |
| O=C(O)CNC(=O)c1ccc(CO)o1 | -10.1% (inactive) |
| Nc1cccc2c(=O)[nH][nH]c(=O)c12 | 0.32% (inactive) |
| CCOc1cccc(N)c1 | -9.35% (inactive) |
| CCC(C)(C)C(=O)O | -5.41% (inactive) |
| ICCc1ccccc1 | 8.75% [at 36 µM] (inactive) |
| COc1ccc(OC)cc1 | 2.52% (inactive) |
| FC(F)(F)c1cccc(Cl)c1 | -20.1% (inactive) |
| CCNS(=O)(=O)c1ccc(C)cc1 | 18% (inactive) |
| CCOc1ccccc1N | 1.67% (inactive) |
| C=CC(=O)NC(C)C | 16.6% (inactive) |
| Cc1ccc2cccnc2c1 | -8.2% (inactive) |

| Structure (SMILES) | activity, negative = inhibition |
| --- | --- |
| CCCCCCO | 0.821% (inactive) |
| CC(=O)Nc1ccccc1C | 11.8% (inactive) |
| CC(C)(c1cc(Br)c(OCC(Br)CBr)c(Br)c1)c1cc(Br)c(OCC(Br)CBr)c(Br)c1 (stereo not given) | 20.1% (inactive) |
| COc1ccc(N=[N+]([O-])c2ccc(OC)cc2)cc1 | 7.9% (inactive) |
| CNc1ccccc1 | 10.5% (inactive) |
| Oc1c(Cl)ccc(Cl)c1Cl | -17.1% (inactive) |
| CN(C)CCCNCCCN | -17% (inactive) |
| ClC/C=C/CCl | 16.1% (inactive) |
| O=C(Cl)c1cccc([N+](=O)[O-])c1 | -6.69% (inactive) |
| CC(=C/C=C/C(C)=C/C=C/C=C(C)/C=C/C=C(C)/C=C/C(=O)O)/C=C/C(=O)O | 2.58% (inactive) |
| Cc1cccc(C(=O)O)c1 | -0.776% (inactive) |
| Cc1ccc2ncccc2c1 | 8.87% (inactive) |
| Nc1cccc(C(F)(F)F)c1 | 0.991% (inactive) |
| O=Cc1ccc(C(=O)O)cc1 | -1.74% (inactive) |
| NC(=O)/N=N/C(N)=O | 3.58% (inactive) |
| CC(=O)c1cccc([N+](=O)[O-])c1 | -29.1% (inactive) |
| CNC(=O)c1ccccc1 | 2.08% (inactive) |
| O=[N+]([O-])c1cccc(C(F)(F)F)c1 | -14.9% (inactive) |
| CCC(C)(C)OC | 19.2% (inactive) |
| NC(N)=S | 10.2% (inactive) |

Target: Estrogen receptor (Homo sapiens) (UniProt P03372)
Assay: qHTS assay for small molecule agonists of estrogen receptor alpha signaling (AID 588514); also: nearly all actives have a fitted effect of over 70% in size; also: potency is read from the fitted curve at half-maximal effect;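 as to activation: 0% = vehicle only and 100% = reference agonist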
Conditions: ER-alpha-UAS-bla HEK293, beta-lactamase ratio, 18 h; series mostly up to 76.8 µM; activation: at the top concentration
Procedure, shortened: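 Efficacy is expressed against 20 nM 17-beta-estradiol (100%) and DMSO basal (0%); EC50 from Hill equation. Assay: beta-lactamase reporter in ER-alpha-UAS-bla HEK 293 cells, 18 h compound incubation, CCF4 detection.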

| Structure (SMILES) | activation | Potency |
| --- | --- | --- |
| CC=O | 0.438% (inactive) | – |
| Cc1ccc(CO)cc1 | -2.84% (inactive) | – |
| Cc1cc([N+](=O)[O-])ccc1N | -10.5% (inactive) | – |
| Clc1cc(Cl)cc(Cl)c1 | -6.46% (inactive) | – |
| Nc1nc2ccccc2[nH]1 | 7.38% (inactive) | – |
| NC(=O)c1ccccc1[N+](=O)[O-] | -2.23% (inactive) | – |
| COc1ccc(N)c(C)c1 | -0.672% (inactive) | – |
| Oc1cccc(Nc2ccccc2)c1 | – | 25.1 µM (active) |
| O=C(O)c1cccc(Cl)c1Cl | -1.47% (inactive) | – |
| O=C(O)CNC(=O)c1ccc(CO)o1 | -1.93% (inactive) | – |
| Nc1cccc2c(=O)[nH][nH]c(=O)c12 | 1.34% (inactive) | – |
| CCOc1cccc(N)c1 | -7.71% (inactive) | – |
| ICCc1ccccc1 | 5.87% (inactive) | – |
| COc1ccc(OC)cc1 | -0.407% (inactive) | – |
| CCNS(=O)(=O)c1ccc(C)cc1 | -1.52% (inactive) | – |
| CCOc1ccccc1N | -1.96% (inactive) | – |
| C=CC(=O)NC(C)C | 8.5% (inactive) | – |
| CCCCCCO | 9.99% (inactive) | – |

| Structure (SMILES) | activation | Potency |
| --- | --- | --- |
| CC(=O)Nc1ccccc1C | 3.02% (inactive) | – |
| CC(C)(c1cc(Br)c(OCC(Br)CBr)c(Br)c1)c1cc(Br)c(OCC(Br)CBr)c(Br)c1 (stereo not given) | 0.62% (inactive) | – |
| COc1ccc(N=[N+]([O-])c2ccc(OC)cc2)cc1 | 8.7% (inactive) | – |
| CNc1ccccc1 | -6.29% (inactive) | – |
| Oc1c(Cl)ccc(Cl)c1Cl | 8.62% (inactive) | – |
| CN(C)CCCNCCCN | -6.97% (inactive) | – |
| ClC/C=C/CCl | -4.44% (inactive) | – |
| O=C(Cl)c1cccc([N+](=O)[O-])c1 | 1.38% (inactive) | – |
| Cc1ccc2ncccc2c1 | 0.616% (inactive) | – |
| Nc1cccc(C(F)(F)F)c1 | -0.144% (inactive) | – |
| O=Cc1ccc(C(=O)O)cc1 | -3.31% (inactive) | – |
| NC(=O)/N=N/C(N)=O | -0.958% (inactive) | – |
| CC(=O)c1cccc([N+](=O)[O-])c1 | 7.62% (inactive) | – |
| CNC(=O)c1ccccc1 | -4.41% (inactive) | – |
| O=[N+]([O-])c1cccc(C(F)(F)F)c1 | -6.45% (inactive) | – |
| CCC(C)(C)OC | -0.874% (inactive) | – |
| NC(N)=S | -3.24% (inactive) | – |

Reference: PubChem BioAssay (NCATS)
